Results: ChEMBL document CHEMBL3988442, “University of Dundee, Small-Polar-MMV Screening Library” (2021)
Several values for one entry are separate records, joined by “and”; a condition that tells them apart may be missing. Equal values may be shown once. Out of some 53,000 compounds screened, about 900 (1.7%) showed an effect of 50% or more. This excerpt belongs to a sample that is enriched for strong results.

Test system: Mycobacterium tuberculosis
Assay: Cornell - Phenotypic assay to identify agents that inhibit growth of Mycobacterium tuberculosis
Assay type: functional
Set-up: scale not given: direction of the effect not stated beside the values

| SMILES | Percent Effect (10 mM as filed; unlikely as a test dose) [%] | Percent Effect (10 mM, 10 mM as filed; unlikely as a test dose) |
| --- | --- | --- |
| Cc1cc(CC(C)Nc2nc(-c3cccnc3)nc3c2CNC3)[nH]n1 (configuration not stated) | -19.02 | – |
| O=C(O)C(F)(F)F.O=C1[C@H]2CN(c3ncccn3)C[C@H]2CN1CCN1CCCC1 | 1.191 | – |
| O=C(O)C(F)(F)F.c1ccc(N2CCCC3(COCCN(c4nccs4)C3)C2)nc1 (configuration not stated) | 51.66 | – |
| O=C(c1cc(COc2ccc3c(c2)OCO3)[nH]n1)N1CCCC(O)C1 (configuration not stated) | 44.89 | – |
| Cc1nn(Cc2ccc(F)cc2)c2[nH]nc(N)c12 | 41.44 | – |
| CC(C)c1cc2c(s1)NC(c1ccccn1)NC2=O (configuration not stated) | -1.811 | – |
| c1cncc(CNc2ccccc2-c2nn[nH]n2)c1 | 72.98 | – |
| Cc1nc(CN2CCCN(C(=O)CC(C)n3cccc3)CC2)cs1 (configuration not stated) | 7.748 | – |
| COCCN1C(=O)C2(CCC(C(=O)Nc3cccc(C)c3)CC2)N=C1C (configuration not stated) | 23.11 | – |
| Fc1ccc(Nc2ccc(C3CCN(Cc4ncc[nH]4)CC3)nc2)nc1 | 12.33 | – |
| CC(=O)Nc1nc(C(=O)NC(C)c2ccc(C#N)cc2)cs1 (configuration not stated) | 12.08 | – |
| Cc1cc(NC(=O)NCC(C)N2CCc3ccccc32)no1 (configuration not stated) | 26.44 | – |
| CC(C)(C)CNC(=O)c1ccc(C(=O)O)nc1 | 11.56 | – |
| CC1(CNC(=O)NCc2ccsc2)CCCS1 (configuration not stated) | 1.003 | – |
| C[C@@H]1CN(c2cccnn2)CC[C@@]1(O)C1CCOCC1 | -7.399 | – |
| CN1CCN(C)C(CNC(=O)N(C)Cc2ccc(Cl)c(F)c2)C1 (configuration not stated) | 12.24 | – |
| CC(=O)Nc1cc(C2CC2)nn1-c1nc(C)c(C)c(=O)[nH]1 | -29.54 | – |
| COc1ccccc1CCN1CCCC(CN(C)Cc2ccc(C)o2)C1 (configuration not stated) | 14.72 | – |
| CC(C)n1nc(CN2CCCC2)c2c1CN(CC1CC1)CC2.O=C(O)C(F)(F)F.O=C(O)C(F)(F)F | 3.423 | – |
| Cc1noc(COCC(=O)Nc2ccc(Br)c(C)n2)n1 | 11.41 | – |
| COc1c(Br)cccc1CCNC(=O)c1ccon1 | 37.39 | – |
| Cc1cc(-c2cnc(NC3CCCC3)nc2-c2ccco2)on1 | 78.21 | – |
| COc1cc(C(=O)NS(=O)(=O)c2cc(Cl)sc2Cl)ccc1OC(F)F | 83.5 | – |

| SMILES | Percent Effect (10 mM as filed; unlikely as a test dose) [%] | Percent Effect (10 mM, 10 mM as filed; unlikely as a test dose) |
| --- | --- | --- |
| CCCN1CCc2nc(N3CCOCC3)nc(NC(C)C)c2C1 | 29.26 | – |
| O=C(Nc1nc(-c2ccccc2)ns1)N1CCC(F)CC1 | 13.41 | – |
| Cn1cc(S(=O)(=O)NCC(C)(O)c2ccsc2)cn1 (configuration not stated) | -58.46 | – |
| CC(=O)Nc1nc(C(=O)N2CCCC(c3cc(C)[nH]n3)C2)cs1 (configuration not stated) | -1.903 | – |
| CC[C@@H]1N(Cc2ccsc2)CCC[C@]12CCC(=O)N2CCOC.O=C(O)C(F)(F)F | 13.62 | – |
| CCN1CCN(Cc2c(C3CCCC3)[nH]c3ncccc23)CC1 | 74.68 | – |
| O=C(COc1coc(CN2CCCCC2)cc1=O)c1ccccc1 | -5.787 | – |
| CC1CCN(c2ncc(-c3ccccc3F)c(-c3nccn3C)n2)CC1 | -10.24 | – |
| COCC(O)CN(C)C(=O)NCc1ccc(-c2ccn[nH]2)cc1 (configuration not stated) | -4.972 | – |
| Cc1cc2nccc(C3CCCN(C(=O)c4ccccc4F)C3)n2n1 (configuration not stated) | 8.36 | – |
| Cc1cc(C)n(CCN2CCC(N(C)Cc3nnc(C)n3C)C2)n1 (configuration not stated) | -7.03 | – |
| COCCNC(=O)Nc1ccc(C(=O)N2CCSCC2)cc1C | -6.31 | – |
| CCOC(=O)CC(c1cccc(OC)c1OC)c1c(C)[nH][nH]c1=O (configuration not stated) | – | 39.38% and 50.02% |
| CNc1nc(C(=O)NCc2cccnc2N(C)C)cs1 | 28.41 | – |
| CCc1ccc(-c2cn3c(C(=O)NCC(C)C(=O)NC)csc3n2)cc1 (configuration not stated) | 9.06 | – |
| COc1ccc(C2Nc3cc(Cl)ccc3C3=NCCN32)cc1O (configuration not stated) | 10.02 | – |
| C[C@H](NC(=O)OC(C)(C)C)c1nnc(S(=O)(=O)Cc2cccc(F)c2)o1 | -26.24 | – |
| CC(NC(=O)Cc1ccccc1F)C(=O)N1CCS(=O)(=O)CC1 (configuration not stated) | 19.17 | – |
| CCN(Cc1ccccc1)S(=O)(=O)C1CCS(=O)(=O)CC1 | 11.98 | – |
| Cc1ccc(CN2CCc3onc(C(=O)NC(C)C)c3C2)o1.O=C(O)C(F)(F)F | 1.183 | – |
| COc1cccc(CN(C)C(=O)CN2CC(n3nc(C)cc3C)C2)c1 | 24.75 | – |
| COCCN(Cc1ccccc1)Cc1nc(-c2ccsc2)no1 | 50.54 | – |
| c1ccc(-c2cc(CN3C[C@@H]4CC[C@H](C3)N(CC3CCC3)C4)on2)cc1 | 96.75 | – |

| SMILES | Percent Effect (10 mM as filed; unlikely as a test dose) [%] | Percent Effect (10 mM, 10 mM as filed; unlikely as a test dose) |
| --- | --- | --- |
| CC1CCN(S(=O)(=O)NC(C)Cc2ccco2)CC1 (configuration not stated) | 45 | – |
| CC(=O)NCCNC(=O)Nc1ccc(Br)cc1C(C)C | -45.7 | – |
| COc1cccc(N2CCN(Cc3ccc4ccn(C)c4c3)CC2=O)c1 | 57.23 | – |
| Cc1nc(C(C)N2Cc3ncccc3C2=O)cs1 (configuration not stated) | 12.56 | – |
| CCC1C(=O)NCCN1c1nccc(C)n1 (configuration not stated) | -0.2663 | – |
| CCCS(=O)(=O)N1CC(=O)N(Cc2cccc(OC)c2OC)CC(O)C1 (configuration not stated) | 0.4174 | – |
| Cc1cc(C)n(CCCNC(=O)C(C)NC(=O)c2ccccc2Cl)n1 (configuration not stated) | -13.3 | – |
| Cc1ccc(S(=O)(=O)Nc2c(C)nc(N3CCCC3)nc2C)cc1 | 52.33 | – |
| CCc1nnc(CS(=O)(=O)c2ccc(C)c(C)c2)n1C | -14.67 | – |
| Cc1cc(N2CCC(Cc3ccncc3)C2)ncn1 (configuration not stated) | -20.77 | – |
| Cc1cncc(C2CCN(Cc3cnc(C)nc3)CC2)n1 | 56.88 | – |
| O=S(=O)(c1ccccc1Br)N1CCC2(CC1)OCCS2 | 54.27 | – |
| CC(NC(=O)c1cc(-c2cccc(Cl)c2)no1)C(=O)N(C)C (configuration not stated) | 9.545 | – |
| COCc1ncn(Cc2nc(-c3ccc(OC)cc3F)oc2C)n1 | -34.66 | – |
| Fc1cccc(N2CCCC3(CN(Cc4cccnc4)CCO3)C2)c1.O=C(O)C(F)(F)F.O=C(O)C(F)(F)F.O=C(O)C(F)(F)F (configuration not stated) | 54.92 | – |
| COc1cc(CCC(=O)N2CCC(c3cc4nccnc4[nH]3)CC2)on1 | 16.88 | – |
| CS(=O)(=O)N1Cc2ccnn2CC(C(=O)NCc2cccnc2)C1.O=C(O)C(F)(F)F.O=C(O)C(F)(F)F (configuration not stated) | -34.93 | – |
| O=C(NCCNc1ncccn1)C1CCN(C(=O)NC2CC2)CC1 | -5.946 | – |
| COc1ccncc1NCc1ccsc1 | -60.05 | – |
| CN(Cc1cc2cc(F)ccc2[nH]1)C(=O)C1CC(=O)N(C2CC2)C1 (configuration not stated) | 52.25 | – |
| Cc1nn2c(=O)/c(=C\c3cccs3)sc2nc1=O | 10.56 | – |
